SMN2 splice up: increases expression of the SMN2 splice variant; actives 2.8% (n = 210,000); Potency, µM (highest dose often 46.1 µM), for the others: top-dose activity change, positive = activation, hits mostly activators; HEK293 SMN2-luciferase splicing reporter, luminescence, 30-36 h; AID 1458; also: % of control where 0% means no effect; nearly all actives have a fitted effect of over 55% in size
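HEK293 cells carry an SMN2 […]–luciferase reporter in which exon 7 inclusion puts luciferase in frame. Cells were plated 10-12 h before compound addition, then incubated 30-36 h at 37C. ONE-Glo luminescence was read; sodium butyrate at 4.5 mM final served as control.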
FLuc modulator: counter-screen for miR-21 project: firefly luciferase inhibitors or activators; actives 6.9% (n = 360,000); Potency, µM (titrated, usually from 57.5 µM), without a hit: at the top dose activity change, negative = inhibition, most hits filed as inhibitors; purified FLuc, Km substrates, luminescence inhibition;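 also: plate controls were vehicle for no effect and reference inhibitor for full effect; nearly all actives have a fitted effect of over 55% in size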
Target sequence (P08659 whole entry, looked up): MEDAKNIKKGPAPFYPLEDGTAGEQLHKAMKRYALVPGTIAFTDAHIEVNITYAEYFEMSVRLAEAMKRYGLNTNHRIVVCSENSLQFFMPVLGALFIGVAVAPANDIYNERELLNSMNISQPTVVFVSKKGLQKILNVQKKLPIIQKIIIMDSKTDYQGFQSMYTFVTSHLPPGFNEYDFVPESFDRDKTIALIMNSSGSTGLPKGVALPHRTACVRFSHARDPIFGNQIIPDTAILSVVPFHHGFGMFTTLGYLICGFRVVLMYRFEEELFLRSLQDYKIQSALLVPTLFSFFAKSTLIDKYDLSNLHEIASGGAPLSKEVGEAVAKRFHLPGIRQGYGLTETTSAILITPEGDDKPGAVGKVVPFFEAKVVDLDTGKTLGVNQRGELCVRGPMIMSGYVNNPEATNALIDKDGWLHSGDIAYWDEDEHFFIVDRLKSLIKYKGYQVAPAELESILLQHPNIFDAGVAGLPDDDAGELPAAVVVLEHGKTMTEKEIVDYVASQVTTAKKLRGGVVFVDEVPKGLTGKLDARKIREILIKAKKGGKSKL
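Biochemical qHTS of compounds, final roughly 60 µM downward over six points, against 10 nM purified firefly luciferase using Km concentrations of substrates (10 uM D-luciferin, 10 uM ATP) in Tris acetate pH 7.5 buffer; luminescence output.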
Luc counter: blocks Kinase-Glo luciferase, a counter-screen artifact. Kinase-Glo luciferase, ATP luminescence, 8 min. Potency, µM (titrated, usually from 38.3 µM), inactives show at the highest dose activity change, negative = inhibition, most hits filed as inhibitors. actives 0.28% (n = 200,000); also: % is scaled to controls: 0 for no effect and ±100 for the full control effect; nearly all actives have a fitted effect of over 60% in size
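Light output from Kinase-Glo luciferase with luciferin and 10 uM ATP in 50 mM imidazole pH 7.2, KCl, MgCl2, Tween 20, BSA; compound pin-delivered, 8-min ambient incubation, then luminescence read.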
ELG1 genotox: genotoxicity induction in ELG1-luciferase HEK293T cells; AID 504466; Potency, µM (highest dose often 46 µM), for the others: top-dose activity change, positive = activation, actives largely listed as activators; actives 1.3% (n = 330,000); HEK293T ELG1-luciferase reporter, luminescence, 16 h; also: % of control where 0% means no effect; nearly all actives have a fitted effect of over 60% in size
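Quantitative HTS format in 1536-well plates. HEK293T ELG1-luciferase reporter cells receive test compound and are incubated 16 hr at 37 °C, 5% CO2; ONE-Glo added, 30 min room temperature, then luminescence read.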
Rab9 prom act: Rab9 promoter activation; actives 2.8% (n = 320,000); Potency, µM (highest dose often 9.22 µM), for inactives: at the highest dose activation, negative = inhibition, actives largely listed as activators; Huh7 Rab9 promoter-luciferase reporter, luminescence, 24 h; also: % of control where 0% means no effect; nearly all actives have a fitted effect of over 60% in size
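Cell-based reporter: Huh7 stable for Rab9 promoter-driven luciferase, plated in reduced-serum medium with 10% FBS at 1500 cells/well, compound-treated 24 h at 37 °C, luminescence read after 10 min reagent.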
NPC1 promoter act: NPC1 promoter activation | Potency, µM (series often up to 9.22 µM), for the others: top-dose activation, hits mostly activators | Huh7 NPC1 promoter luciferase reporter, 24 h | actives 2.4% (n = 320,000); also: % of control where 0% means no effect; nearly all actives have a fitted effect of over 60% in size
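In 1536-well qHTS, Huh7 cells harboring an NPC1 promoter–luciferase construct received compound for 24 h; activation was quantified by luminescence following luciferase reagent addition.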
Active calls of the source: *; [ ] = another dose, or the depositor's remark. Compounds with a hit are over-represented: about 7.5% of the library has one in this group of screens. Calls follow the shape of the dose curve; as a rule, active = well fitted curve in the direction sought with a large enough effect; inconclusive = small, poorly fitted or top-dose-only effect, or another doubt; inactive = no such curve, though single readings can be large; an effect the other way counts as inactive or inconclusive. Potency is read from the fitted curve at half-maximal effect.

Screening CCCOC(=O)c1ccc(NC(=O)c2ccoc2C)cc1 returned SMN2 splice up inconclusive, FLuc modulator 9.5µM*, Luc counter inconclusive, ELG1 genotox 15%, Rab9 prom act 1.6µM* and NPC1 promoter act 3.2µM*.
For CCc1ccc2oc(-c3cc(NC(=O)c4cccs4)ccc3Cl)nc2c1 the results were SMN2 splice up -16% and FLuc modulator inconclusive.
Screening COc1cc(OC)c(OC)cc1/C=C1\CCC(C2CCCC2)C1=O (stereo unspecified) returned SMN2 splice up -24%, FLuc modulator -13%, Luc counter 2%, ELG1 genotox -14%, Rab9 prom act 1% and NPC1 promoter act -2%.
COC(=O)C1(Cc2cc(-c3ccc([N+](=O)[O-])cc3)no2)CCN(C(=O)OC(C)(C)C)CC1 was read as FLuc modulator 3%, ELG1 genotox -1%, Rab9 prom act -8% and NPC1 promoter act 0%.
Oc1cc2c(cc1O)[C@H]1c3ccc(O)c(O)c3OC[C@@]1(O)C2 was read as SMN2 splice up -20%, FLuc modulator 15µM*, Luc counter 0%, ELG1 genotox 2%, Rab9 prom act 0% and NPC1 promoter act -2%.
`Cc1ccc(NC(=O)CN2C(=O)C(c3ccc(F)cc3)=NC2(C)C)c(C)c1` gave SMN2 splice up 7% and FLuc modulator 3%.
CCc1cccc(C)c1NC(=O)NC1COc2ccccc2C1 (stereo unspecified) was read as FLuc modulator -2%.
For C=CCc1cccc2cc(C(=O)Nc3cccc(C(=O)O)c3)c(=O)oc12 the results were FLuc modulator 12µM*, ELG1 genotox 9%, Rab9 prom act inconclusive and NPC1 promoter act inconclusive.
For CN1C(=O)c2ccccc2Sc2ccc(NC(=O)COc3ccc(F)cc3)cc21 the results were FLuc modulator -10%.
`Cc1sc(NC(=O)C2=COCCO2)c(C(N)=O)c1C` gave FLuc modulator 17µM*, ELG1 genotox 28%, Rab9 prom act 22% and NPC1 promoter act 14%.
O=C(N/N=C\c1ccccc1)c1ccccc1-n1cccc1 was read as SMN2 splice up -4%, FLuc modulator 2%, Luc counter 8%, ELG1 genotox 0%, Rab9 prom act -3% and NPC1 promoter act -2%.
`CC(=O)c1ccc(Nc2ccc(-c3ccccc3F)nn2)cc1` gave SMN2 splice up 7.1µM*, FLuc modulator 4.8µM*, Luc counter -5%, ELG1 genotox inconclusive, Rab9 prom act 0.5µM* and NPC1 promoter act 0.71µM*.
`COc1ccccc1/C=N/NC(=O)c1csc(C)c1C` gave SMN2 splice up 23%, FLuc modulator 3.4µM*, Luc counter -9%, ELG1 genotox 12%, Rab9 prom act 28% and NPC1 promoter act 14%.
CCCCOC(=O)c1ccc(NC(=O)c2ocnc2C)cc1 was read as SMN2 splice up -8%, FLuc modulator 17µM*, Luc counter -5%, ELG1 genotox 5%, Rab9 prom act 21% and NPC1 promoter act 19%.
For O=C(CNC(=O)c1ccco1)Nc1ccncc1 the results were FLuc modulator -1%, ELG1 genotox 3%, Rab9 prom act -2% and NPC1 promoter act -2%.
`CCOc1ccc(/C=N/NC(=O)c2cc3c(OC)cc(OC)cc3[nH]2)cc1OC` gave FLuc modulator 15µM*, ELG1 genotox -9%, Rab9 prom act -2% and NPC1 promoter act -2%.
Screening Cc1ccc(C)c(-c2nnc(NC(=O)c3ccco3)o2)c1 returned FLuc modulator 15µM*, ELG1 genotox -7%, Rab9 prom act -2% and NPC1 promoter act 0%.
O=C(/C=C/c1ccc2c(c1)OCO2)Nc1nc2ccccc2s1 was read as SMN2 splice up 3.5µM*, FLuc modulator 1.2µM*, Luc counter -3%, ELG1 genotox 18µM*, Rab9 prom act 0.79µM* and NPC1 promoter act 1.6µM*.
`COc1ccc(-n2nc(C)c3c(C(F)(F)F)cc(-c4cccnc4)nc32)cc1` gave SMN2 splice up 0% and FLuc modulator -2%.
